Source: PubChem (National Center for Advancing Translational Sciences (NCATS))
Sampled rows, rich in hits. Any-hit rate of the full collection: about 9.2%.
SMN2 splice enh – SMN2 splice variant enhancement | Potency, µM (top dose mostly 46.1 µM), inactives show top-dose activity change, positive = activation, usual class: activators | HEK293 SMN2-luciferase splicing reporter, luminescence, 30-36 h | 210,000 compounds, 2.8% hits | AID 1458; further: % of control where 0% means no effect; nearly all actives have a fitted effect of over 55% in size
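HEK293 cells carry an SMN2 minigene-luciferase reporter in which exon 7 inclusion puts luciferase in frame. Cells were seeded at 2000 cells/well, attached for 10-12 hours, then exposed to compounds for 30-36 hours at 37C before ONE-Glo luminescence.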
FLuc modulator – counter-screen for miR-21 project: firefly luciferase inhibitors or activators; AID 588342; P08659; Potency, µM (highest dose often 57.5 µM), without a hit: at the top dose activity change, negative = inhibition, usual class: inhibitors; purified FLuc, Km substrates, luminescence inhibition; 360,000 compounds, 6.9% hits;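 further: plate controls were vehicle for no effect and reference inhibitor for full effect; nearly all actives have a fitted effect of over 55% in size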
Target sequence (P08659 whole entry, looked up): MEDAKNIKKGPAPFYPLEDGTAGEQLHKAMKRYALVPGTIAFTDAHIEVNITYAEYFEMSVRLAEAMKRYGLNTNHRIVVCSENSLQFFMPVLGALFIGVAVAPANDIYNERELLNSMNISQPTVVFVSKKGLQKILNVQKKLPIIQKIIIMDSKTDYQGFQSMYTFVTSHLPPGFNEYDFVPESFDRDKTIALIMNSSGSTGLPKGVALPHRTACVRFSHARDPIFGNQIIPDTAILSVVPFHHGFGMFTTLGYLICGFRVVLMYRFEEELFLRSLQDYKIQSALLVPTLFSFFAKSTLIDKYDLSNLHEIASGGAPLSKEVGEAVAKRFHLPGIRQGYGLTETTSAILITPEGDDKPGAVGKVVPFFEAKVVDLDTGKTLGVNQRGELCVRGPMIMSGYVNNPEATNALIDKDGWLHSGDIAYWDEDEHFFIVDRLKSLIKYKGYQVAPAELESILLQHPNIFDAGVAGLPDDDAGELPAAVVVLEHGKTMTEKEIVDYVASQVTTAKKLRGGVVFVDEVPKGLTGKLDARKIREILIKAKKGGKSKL
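Purified P. pyralis luciferase, 10 nM final, with Km-level 10 uM D-luciferin and 10 uM ATP in 50 mM Tris acetate pH 7.5, 10 mM Mg acetate, 0.01% Tween-20, 0.05% BSA; 6-point qHTS titration about 60 µM downward; luminescence read.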
Rab9 promoter act – Rab9 promoter activation. Potency, µM (series often up to 9.22 µM), inactives show at the top dose activation, negative = inhibition, actives largely listed as activators. Huh7 Rab9 promoter-luciferase reporter, luminescence, 24 h. 320,000 compounds, 2.8% hits; further: % of control where 0% means no effect; nearly all actives have a fitted effect of over 60% in size
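Cells were plated at 1500 per well in reduced-serum medium with 10% FBS and left 2 h. Compound in DMSO was then added for 24 h at 37 °C. Reporter signal was read by luminescence after 10 min with luciferase detection reagent.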
ELG1 genotoxic – genotoxicity induction in ELG1-luciferase HEK293T cells; HEK293T ELG1-luciferase reporter, luminescence, 16 h; 330,000 compounds, 1.3% hits; Potency, µM (series often up to 46 µM), inactives show at the top dose activity change, positive = activation, actives largely listed as activators; further: % of control where 0% means no effect; nearly all actives have a fitted effect of over 60% in size
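Quantitative HTS format in 1536-well plates. HEK293T ELG1-luciferase reporter cells receive test compound and are incubated 16 hr at 37 °C, 5% CO2; ONE-Glo added, 30 min room temperature, then luminescence read.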
NPC1 prom act – activators of NPC1 promoter. 320,000 compounds, 2.4% hits. AID 485313. Huh7 NPC1 promoter luciferase reporter, 24 h. Potency, µM (titrated, usually from 9.22 µM), for inactives: at the highest dose activation, usual class: activators; further: % of control where 0% means no effect; nearly all actives have a fitted effect of over 60% in size
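Readout is luciferase luminescence, reflecting NPC1 promoter activation in stably transfected Huh7 cells after 24 h compound exposure at 37 °C in reduced-serum medium with 10% FBS.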
ELG1 repair inh – ELG1-dependent DNA repair inhibition; HEK293T ELG1-luciferase reporter, luminescence, 16 h; DNA damage induced by 5-fluorouridine; Potency, µM (top dose mostly 46.1 µM), without a hit: at the top dose activity change, negative = inhibition, usual class: inhibitors; 330,000 compounds, 2.3% hits; further: on the % scale 0 is the no-effect control and ±100 the full control effect; nearly all actives have a fitted effect of over 55% in size
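In this reporter screen, reduction of luminescence relative to DMSO vehicle indicated activity. Compounds and 5-fluorouridine were added together to 2,000 cells per well, incubated for 16 hr at 37 °C, then developed with ONE-Glo.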
* hit, by the source's call; u = inconclusive; x = not tested or not shown; [ ] = remark or other dose. The call rests on the fitted dose curve; in most records, active means well fitted curve in the direction sought with a large enough effect; inconclusive means small, poorly fitted or top-dose-only effect, or another doubt; inactive means no such curve, though single readings can be large; an effect the other way counts as inactive or inconclusive. Potency means the concentration at half of the fitted maximal effect.

SMILES | SMN2 splice enh | FLuc modulator | Rab9 promoter act | ELG1 genotoxic | NPC1 prom act | ELG1 repair inh
COC(=O)[C@H]1[C@H]2C[C@@H]3c4[nH]c5cc(OC)ccc5c4CCN3C[C@H]2C[C@@H](OC(=O)c2cc(OC)c(OC)c(OC)c2)[C@@H]1OC | 8% | 7% | -23%[46.1 µM] | -18% | -14%[46.1 µM] | 10µM*
COCCn1c(=S)[nH]c2cc(C(=O)N3CCN(c4cccc(Cl)c4)CC3)ccc2c1=O | x | 3% | -5% | -1%[9.26 µM] | -6% | u
Cc1cccc(/C=N/Nc2ccc3ccccc3n2)c1 | -36% | 0.076µM* | u | 0.23µM* | u | u
Cc1ccc(CNC(=O)c2ccc(Cn3c(SCc4ccc(F)cc4)nc4cccnc43)cc2)o1 | 0% | 3.8µM* | x | x | x | x
CCOC(=O)N1CCN(C(=O)c2cc3n(n2)C(C(F)(F)F)CC(c2ccc4c(c2)OCO4)N3)CC1 (stereo not given) | x | 3% | -4% | -3% | -5% | -1%
CC(C)(C)c1ccc(-c2noc(CCC(=O)Nc3cccnc3)n2)cc1 | x | 1.7µM* | -37% | u | -39% | -4%
C/C(=N\NC(N)=O)c1ccc(-n2ccnc2)cc1 | -3% | -1% | 1% | 6% | -5% | 22%
COc1ccc(-c2cc(C(=O)OCC(=O)N3CCCC3)c3ccccc3n2)cc1 | 32% | 6µM* | 15% | -2% | 15% | u
O=C1/C(=C/c2cccs2)Cc2ccccc21 | x | 3.8µM* | 19% | u | 21% | u
COc1cc2c(cc1OC)C1O[C@](c3ccsc3)(C2)Oc2cc(-c3ccccc3)oc(=O)c21 | x | 1%[11.5 µM] | 3%[1.84 µM] | x | -2%[1.84 µM] | x
Cc1c(C(=O)Nc2ccc(S(=O)(=O)Nc3ncccn3)cc2)oc2ccc(Cl)cc12 | x | -16% | -7% | 7% | -3% | 0%
Cc1cc(NC(=O)c2cc(-c3ccccc3)on2)n(-c2ccccc2)n1 | u | 1% | -1% | 0% | -2% | 2%
COc1ccccc1NC(=O)N1CCN(c2ccnc3cc(Cl)ccc23)CC1 | x | -5% | -3% | -9% | 0% | 12µM*
Cc1ccc(-n2cc(CNCCc3ncc(C)[nH]3)c(-c3ccc(F)cc3)n2)cc1 | -26% | 27µM* | -2% | 7% | -3% | 1%
Cc1ccsc1C(=O)N(C)CC(=O)Nc1ccccc1Br | x | -10% | -3% | 0% | 0% | -1%
CC(=O)c1ccc(NC(=O)c2ccc3nc(C)sc3c2)cc1 | x | u | 2.8µM* | u | 2µM* | u
CCOC(=O)c1c(NC(=O)CN2CCOCC2)sc2c1CC(C)(C)OC2 | -2% | 0% | -1% | -8% | 9% | 8.2µM*
CN(C)/C=C/C(=O)c1ccc(F)cc1 | -12% | -8% | 11% | 0% | -3% | 16%
COc1cccc(-c2cc(C(=O)Nc3cccnc3)c3ccccc3n2)c1 | x | 27µM* | 4% | -14% | 0% | u
CCOC(=O)c1ccc(NC(=O)CCn2c(=O)c3cccn3c3ccccc32)cc1 | x | -5% | x | x | x | x
CCOC(=O)C1CCCN(C(=S)Nc2ccc(Nc3ccccc3)cc2)C1 (stereo not given) | 11µM* | -7% | 1.4µM* | 9% | u | u
N#Cc1c(N)nc(N2CCCC2)c(C#N)c1-c1ccc(Cl)cc1 | 8% | 0% | -3% | 3% | 1% | u
COc1ccc(-n2nc(C(=O)NCC(=O)NCCCN3CCCCCC3)c3ccccc3c2=O)cc1Cl | -59% | 4% | -3% | -2% | -6% | 8%
CC1(C)Cc2c(sc3c2c(=N)n(Cc2ccco2)c(=O)n3CC(=O)Nc2ccc(Cl)cc2)CO1 | 25% | 3% | -3% | -4% | -1% | 21µM*
CC1CCCC(C)N1C(=O)COC(=O)CNC(=O)c1sc2ccccc2c1Cl (stereo not given) | x | u | -2% | 1% | -4% | 1%
SMILES | SMN2 splice enh | FLuc modulator | Rab9 promoter act | ELG1 genotoxic | NPC1 prom act | ELG1 repair inh
N=C(N)SCCCN | -9%[9.22 µM] | x | x | x | x | x
COc1ccccc1NC(=O)n1ncc2c(C)cccc21 | x | -7% | x | x | x | x
CCN1C=C(Cc2ccc(OC)cc2)C2=C(C1)C(c1ccc(OC)cc1)C(C#N)=C(N)O2 (stereo not given) | -17% | -3% | -4% | -10% | -5% | 21µM*
O=C(CCC1CCCCC1=O)c1ccccc1 (stereo not given) | -9% | u | 11% | 2% | 10% | u
C=CC[C@@](C(C)=O)(C(=O)OC)C(NC(=O)OC(C)(C)C)c1ccccc1 (stereo not given in full) | 15% | x | x | x | x | x
CS(=O)(=O)c1nc(-c2ccc(Br)cc2)cc(-c2ccccc2)c1C#N | -40% | 5% | -21% | -38% | -8% | 16µM*
Cc1cccc(/C=C/c2ccccc2)n1 | u | x | 11µM* | x | 13µM* | x
Cc1cc(C)cc(NC(c2cccc(Cl)c2)c2nnc(-c3ccccc3)o2)c1 (stereo not given) | 8% | -17% | x | x | x | x
C/C=C\C=C/C(=O)Nc1cccc(C2=NOC3(C2)C[C@@H](C(N)=O)N(C(=O)COc2ccc(Cl)cc2)C3)c1 (stereo not given in full) | x | 15µM* | -3% | -3% | -2% | 2%
CC(C)CC(=O)Nc1ccc(C(=O)COC(=O)CN2C(=O)NC3(CCCCC3C)C2=O)cc1 (stereo not given) | x | -10% | 1% | 0% | -1% | 8%
COc1ccccc1N1CCN(/N=C/c2ccccc2C(=O)O)CC1 | x | 19µM* | 2% | -7% | -2% | -1%
Cc1sc(NC(=O)c2ccco2)c(CN2CCN(Cc3ccccc3)CC2)c1C | -40% | u | 2% | -14% | -3% | 13µM*
N=c1oc2ccc(Br)cc2cc1C(=O)NC1CCCCCC1 | x | 2% | 0% | -8% | 0% | 11%
O=c1[nH]c(Nc2nc3ccccc3o2)nc2c1CCCC2 | 3.5µM* | 1.5µM* | 0.32µM* | u | 0.32µM* | u
Cn1cnc2cc(NC(=O)COc3ccccc3)ccc21 | x | 24µM* | 24% | u | 12% | u
Cc1ccc(NC(=S)NCC2CCN(C(C)c3ccccc3)C2)cc1C (stereo not given) | x | -2% | -6% | -4% | -1% | u
C=CCOc1ccc(/C=N/NC(=O)C(=O)Nc2ccccn2)cc1OC | 22% | -22% | -3% | 7% | 1% | u
CCN(C(=O)CCS(=O)(=O)c1cc2c(cc1Cl)NC(=O)CO2)c1ccccc1 | x | 0% | 3% | 1% | 1% | 9%
Cc1cccc(C)c1NC(=O)COC(=O)c1cccc2c1C(=O)c1ccccc1C2=O | 13% | 0% | -2% | 2% | -2% | 12µM*
COCCCNC(=O)c1cc(Nc2ccc(OC)cc2OC)nc2ccccc12 | x | 19µM* | -6% | -7% | 12% | -14%
CC(C)(C)c1cc(C(=O)N/N=C/c2ccco2)n[nH]1 | u | 13µM* | u | 13% | u | u
